# Screens from PubChem BioAssay.
# Shown are actives, neighbours in structure and some others; about 5.5% of the full set was active somewhere.
# Six1-Eya2 inh: Six1/Eya2 interaction inhibition; Q15475+O00167; AlphaScreen GST-Six1/His-Eya2 binding, biochemical; stronger effect = lower value; activity change, % (concentration not given with the values); 0.56% of 360,000 active; AID 651725; in the data active = activity change below about -65%; inconclusive = mostly about -30% to -63%; note: % is set by controls: 0 for no effect and ±100 for the full control effect
#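 AlphaScreen with GST-Six1 and His-Eya2 (5X mix: 250 nM and 500 nM), glutathione donor and nickel acceptor beads; buffer 50 mM Tris pH 8.0, 300 mM NaCl, 1 mM TCEP; 1 h at 37 C in the dark.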
# RORgamma inh: ROR gamma (mouse) transcription inhibition; Potency, µM (doses to about 53.6 µM), without a hit: at the highest dose activity change, negative = inhibition, actives largely listed as inhibitors; 5.4% of 310,000 active; Drosophila S2 Gal4-RORgamma UAS-luciferase reporter, 20 h; P51450; note: potency is the fitted concentration of half-maximal effect; % is set by controls: 0 for no effect and ±100 for the full control effect; nearly all actives have a fitted effect of over 60% in size
#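 Drosophila Schneider cells stably carrying a metallothionein-driven Gal4 DBD–ROR gamma fusion and a UAS-Photinus luciferase reporter were exposed to compound for 1 hr, then induced with copper sulfate (700 uM final) for 20 hr at ambient temperature before luminescence reading.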
# CtBP-E1A blk: blocks the CtBP interaction with E1A; 0.49% of 340,000 active; activity change, % (test concentration not listed); AlphaScreen GST-E1A/His-CtBP binding, 1536-well; stronger effect = lower value; in the data active = activity change below about -65%; inconclusive = mostly about -30% to -63%; note: % is set by controls: 0 for no effect and ±100 for the full control effect
#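 In 5 uL wells, 23 nL compound meets equimolar GST-E1A and His-CtBP (5X stock 125 nM each) for 2 h, 37 °C. Beads (5X, 50 ug/mL) then 1 h, 37 °C, dark.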
# Gal4-VP16 FLuc: inhibits Gal4-VP16 luciferase reporter, ROR gamma counter-screen. Drosophila S2 Gal4-VP16 UAS-luciferase, luminescence, 20 h. Potency, µM (series often up to 53.6 µM), inactives show at the top dose activity, negative = inhibition, usual class: inhibitors. 3.5% of 310,000 active;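 note: Gal4-VP16 expression switched on by copper sulfate through the metallothionein promoter; potency is the fitted concentration of half-maximal effect; % is set by controls: 0 for no effect and ±100 for the full control effect; nearly all actives have a fitted effect of over 50% in size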
# MBNL1-CUG inh: blocks human MBNL1 binding to CUG repeat RNA; TR-FRET MBNL1-His/biotin-(CUG)12 binding, 665/545 ratio; Q9NR56; Potency, µM (titrated, usually from 57.5 µM), for inactives: at the top dose activity change, negative = inhibition, usual class: inhibitors; 0.036% of 280,000 active; active = well fitted inhibition curve with a large enough effect in the signal ratio, with a control signal flat, not every such curve was filed as active; inconclusive = small, poorly fitted or top-dose-only effect, or effect the other way, or a change in a side signal; inactive = no such curve, though single readings can be large or run the other way; the % refers to the signal ratio; note: potency is the fitted concentration of half-maximal effect; % is set by controls: 0 for no effect and ±100 for the full control effect
# Target sequence (Q9NR56 whole entry, looked up): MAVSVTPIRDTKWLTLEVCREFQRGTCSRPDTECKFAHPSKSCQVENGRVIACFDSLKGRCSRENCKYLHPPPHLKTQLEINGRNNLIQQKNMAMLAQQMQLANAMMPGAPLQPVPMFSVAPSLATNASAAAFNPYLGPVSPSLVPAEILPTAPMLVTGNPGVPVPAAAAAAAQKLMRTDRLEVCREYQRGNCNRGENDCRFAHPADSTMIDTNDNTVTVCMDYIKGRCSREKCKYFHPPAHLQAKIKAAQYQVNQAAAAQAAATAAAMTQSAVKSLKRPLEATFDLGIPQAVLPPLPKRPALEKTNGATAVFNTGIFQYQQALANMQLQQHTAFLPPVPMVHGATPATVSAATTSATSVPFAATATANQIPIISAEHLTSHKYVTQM
#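 TR-FRET between His-tagged MBNL1 and biotin-(CUG)12 RNA, detected with Tb anti-His antibody (0.055 ng/ul) and streptavidin-XL665 (5 nM), 60 min at room temperature. Compounds titrated 92 nM to 58 uM; 665/545 nm ratio normalized to buffer and complex controls.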
# CBFb-RUNX1 inh: CBF-beta/RUNX1 interaction disruption. Potency, µM (series often up to 59.8 µM), inactives show top-dose activity, negative = inhibition, actives largely listed as inhibitors. Q01196+Q13951. 230,000 tested, under 10 active. AlphaScreen CBFb-His/RUNX1-biotin binding, biochemical; note: % of control where 0% means no effect
#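 CBFb-His/RUNX1-biotin, 30 nM each, preincubated 20 min RT; compound 15 min RT; Ni + streptavidin beads 50 ng each, 90 min RT; AlphaScreen read.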
# * hit, by the source's call; ? = inconclusive; . = no result given. Unless noted, calls come from the whole dose curve; as a rule, active = well fitted curve in the direction sought with a large enough effect; inconclusive = small, poorly fitted or top-dose-only effect, or another doubt; inactive = no such curve, though single readings can be large; an effect the other way counts as inactive or inconclusive.
SMILES,Six1-Eya2 inh,RORgamma inh,CtBP-E1A blk,Gal4-VP16 FLuc,MBNL1-CUG inh,CBFb-RUNX1 inh
CC1=C(C)/C(=N/OC(=O)c2cccc([N+](=O)[O-])c2)C=CC1=O,4.0,3.55µM*,-1.4,3.55µM*,?,6.9%
Cc1cc(C)c2oc(-c3ccc(C)c(NC(=S)NC(=O)/C=C/c4ccco4)c3)nc2c1,-7.1,0.251µM*,-1.3,1.41µM*,-1.1%,2.3%
Cc1ccc(-n2c(-c3ccc(Br)cc3)c[n+]3c2CCc2ccc4cccnc4c2-3)cc1,-11.3,7.08µM*,-12.7,1.41µM*,5.4%,-7.4%
COc1ccc(-c2nnc(SCC(=O)NCCC(C)C)nc2-c2ccc(OC)c(OC)c2)cc1OC,-5.6,10.0%,-2.2,-2.8%,?,.
O=C(NC(=S)Nc1ccccc1Cl)c1ccco1,2.8,12.6µM*,-1.3,?,-10.5%,.
Cc1ccc2nc(-c3ccc(NS(=O)(=O)c4ccc(F)cc4)cc3)sc2c1,-7.5,.,?,.,.,13.7%
COc1ccc(Cl)cc1Nc1nc(-c2sc(NC(=O)C(C)(C)C)nc2C)cs1,-5.8,?,-2.3,7.08µM*,95.2%,?
CC(C)(C)c1ccc(C(=O)NC(=S)N2CCCC2)cc1,-8.1,0.708µM*,-23.0,0.891µM*,-3.9%,.
Cc1ccccc1NC(=O)c1cccc(Cn2cc(Br)c([N+](=O)[O-])n2)c1,-1.6,?,-0.1,-13.6%,?,1.3%
CC(NC(=O)C1CCCN(S(=O)(=O)N2CCOCC2)C1)c1ccccc1 (configuration not stated),1.7,0.8%,-0.4,1.1%,-6.8%,.
CC1CN(S(=O)(=O)c2ccc(C(=O)Nc3nc(-c4cc5ccccc5o4)cs3)cc2)CC(C)O1 (configuration not stated),0.9,?,10.6,2.82µM*,25.2%,-8.7%
CC1CCCC(NC(=O)NC(=O)CCl)C1C (configuration not stated),7.1,3.16µM*,-1.5,5.01µM*,.,-5.1%
O=Nc1c(-c2c(O)[nH]c3cc(Br)ccc23)[nH]c2ccccc12,-71.0*,3.9%,?,?,?,.
CCOC(=O)N1CCN(C(=S)NC(=O)c2ccc(Br)cc2)CC1,-4.5,0.562µM*,7.2,1.26µM*,8.0%,-0.8%
CN(C)C(=O)c1ccc(NC(=O)c2ccc(-c3ccc(Cl)cc3)o2)cc1,-15.2,.,25.3,.,.,.
CCCCNC(=S)NNC(=O)c1c(C)nc2ccccn12,-6.5,12.6µM*,-11.4,-10.5%,4.2%,-0.2%
CCCCNC(=S)N=Nc1c(O)[nH]c2ccccc12,-26.5,2.24µM*,-19.1,5.62µM*,?,-14.6%
Cc1ccc2c(c1)Oc1ccc([N+](=O)[O-])cc1C(=O)N2,-0.2,-4.6%,-0.7,4.6%,11.4%,7.5%
N#C/C(=C\c1ccc([N+](=O)[O-])cc1)c1ccccn1,-20.2,-10.1%,-0.6,6.1%,?,6.4%
Cc1cc(C)nc(-n2nc(C)c(Br)c2Nc2ccc(Br)cc2)n1,0.5,?,-2.9,0.891µM*,-3.8%,0.5%
CN(C)c1ncnc2ccc(-c3cccc(C#N)c3)cc12,.,-0.2%,.,-3.8%,.,.
O=C(NCc1ccc2c(c1)OCO2)c1nc(S(=O)(=O)Cc2ccccc2)ncc1Cl,13.6,?,1.2,?,-1.6%,.
Cc1cccc(C(=O)N[C@H](C(=O)Nc2ccc3c(c2)OCO3)C(C)C)c1,-3.8,.,-5.2,.,.,.
Fc1ccc(CNC(=S)NC2CCCCCC2)cc1,-4.6,6.31µM*,-6.4,11.2µM*,-2.6%,-0.6%
COc1ccccc1NS(=O)(=O)c1ccc(NN=C2CCCC2)c([N+](=O)[O-])c1,?,?,?,17.8µM*,?,-17.5%
SMILES,Six1-Eya2 inh,RORgamma inh,CtBP-E1A blk,Gal4-VP16 FLuc,MBNL1-CUG inh,CBFb-RUNX1 inh
Cc1ccc(C(=O)NNC(=O)c2ccc(S(=O)(=O)N3CCCCC3)cc2)cc1,14.8,.,-13.3,.,.,.
O=C(Nc1nc(-c2cc3ccccc3o2)cs1)c1ccc(S(=O)(=O)N2CCCC2)cc1,-1.5,?,-15.1,7.94µM*,109.7%,7.7%
CC(=O)Nc1ccc(NC(=O)C2CCCN2C(=O)NCc2ccccc2)cc1 (configuration not stated),3.3,-17.8%,6.0,7.5%,-4.5%,.
O=C1C2C3C=CC(C3=C3CCCCC3)C2C(=O)N1c1ccccc1 (configuration not stated),5.2,12.6µM*,2.1,2.4%,4.1%,5.8%
Cc1ccc(NC(=Nc2ccc(Br)cc2)N2CCOCC2)cc1C,0.2,1.2%,-9.6,-3.4%,1.1%,.
S=c1[nH]nc(-c2ccncc2)n1/N=C/c1cccc(Cl)c1,3.8,4.47µM*,-0.3,-23.4%,7.6%,10.8%
O=C(c1cccc([N+](=O)[O-])c1)N1CCCC(C(=O)N2CCN(c3ccccc3)CC2)C1 (configuration not stated),-5.5,.,10.1,.,?,.
FC(F)(F)c1nc(N2CCCC2)ncc1-c1nnnn1-c1ccccc1,11.7,44.0%,12.2,?,1.3%,10.0%
Cc1cccc(Nc2nc(N)nc(CCl)n2)c1,0.0,?,-0.5,10µM*,-4.4%,4.7%
CCOC(=O)C(NCc1ccccn1)(NC(=O)c1cccnc1)C(F)(F)F (configuration not stated),-82.6*,15.8µM*,-0.2,0.9%,7.9%,-7.7%
O=C(O)c1ccccc1Nc1cc(Cl)c2nonc2c1[N+](=O)[O-],?,.,-9.4,.,?,.
O=C(NCc1n[nH]c(=S)n1Cc1ccccc1)c1ccccc1,-4.1,?,.,3.6%,-6.4%,-3.3%
CCN1CCN(Cc2ccc(NC(=O)c3ccc(C)c(NC(=O)c4c[nH]c5cc(C(F)(F)F)ccc5c4=O)c3)cc2C(F)(F)F)CC1,-4.0,6.31µM*,-10.2,11.2µM*,5.4%,14.0%
COc1ccc(/C(N)=N/OC(=O)c2c(-c3ccccc3Cl)noc2C)cc1OC,1.3,-35.9%,7.9,10µM*,-2.1%,.
O=c1cc(-c2ccccc2)nc2n1Cc1ccccc1-2,0.0,-13.9%,0.1,2.1%,?,1.3%
